The values below come from PubChem BioAssay (EPA / NIEHS).

Calls of active or inactive are those of the source. The calls were made as follows: active = hit-call score of the fitted dose curve at least 0.9, where 1 is the maximum; inactive = score below 0.9.

A short description of this assay: CCTE_Shafer_MEA_acute_burst_duration_mean: CCTE's Neural Acute Assay for Mean Burst Duration, Shafer Lab (AID 2284014). As to the method: CCTE_Shafer_MEA_acute assay is conducted using Axion Biosystems 48 well microelectrode array (MEA) plates and Maestro recording system. Each well of the MEA plate contains a grid of 16 microelectrodes embedded in the culture surface. Electrically active cells, such as neurons, can be cultured over the electrodes, and electrical activity in these cells can be recorded extracellularly. The spontaneous firing of neurons is captured from each electrode on a microsecond timescale providing both temporally and spatially precise data. […] The CCTE_Shafer_MEA_acute assay uses primary cultures of rat cortical neurons. As these cultures mature over time, neural networks develop functional activity and form cohesive networks in which electrical activity can be highly coordinated. Baseline 40-minute recordings are made on days post-plating 13 or 15, followed by a secondary 40-minute recording after chemical exposure.CCTE_Shafer_MEA_acute_burst_duration_mean is a component of the CCTE_Shafer_MEA_acute assay. It measures the average time from the first spike (action potential firing) to the last spike in a single-electrode burst (temporally-clustered group of spikes) during a recording in a microelectrode array (MEA) using Axion Biosystems Maestro 768 channel amplifier with the AxIS adaptive spike detector. The recordings before and after chemical treatment are used to calculate a percent change in the mean burst duration in each well.Data from the assay component CCTE_Shafer_MEA_acute_burst_duration_mean was analyzed into 1 assay endpoint. This assay endpoint, CCTE_Shafer_MEA_acute_burst_duration_mean, was analyzed in the negative analysis fitting direction relative to DMSO as the negative control and baseline of activity. Using a type of functional reporter, gain or loss-of-signal activity can be used to understand electrical activity.
Spontaneous activity in the cortical cultures was recorded using an Axion Biosystems Maestro 768 channel amplifier and Axion Integrated Studios (AxIS) v1.8 (or later) software. The amplifier recorded from all channels simultaneously (gain = 1200 x; sampling rate = 12.5 kHz/channel): raw signals were filtered with a Butterworth band-pass filter (300-5000 Hz), which filters out slower local field potentials leaving only fast potentials, i.e., "spikes", arising from extracellular currents associated with action potentials (Pine 2006; Wheeler and Nam 2011). On-line spike detection of filtered signals was conducted with the AxIS adaptive spike detector, using a threshold of 8x the root mean squared (rms) noise on each channel. Any electrodes with rms noise levels greater than 5 uV were grounded (e.g., no data were recorded). Once grounded, an electrode was grounded for the duration of the experiment. All recordings were conducted at 37 C. Wells were deemed usable if on the day of the exposure >/= 10 electrodes were active (defined as >/= 5 spikes/min). On DIV 13 or 15, a minimum of three wells from one cortical culture preparation were treated with each compound (0.03-40 uM). Prior to recording baseline activity, each mwMEA plate was placed in the Maestro at 37 C and allowed to sit for 20 min while firing rates stabilized. Baseline activity (40 min) was recorded before the addition of each compound. An additional 40 min of spontaneous activity was recorded in the presence of each compound. Changes in network parameters relative to baseline were assessed following compound treatment.
For `O=C(CCCN1CCC(O)(c2ccc(Cl)cc2)CC1)c1ccc(F)cc1`, the outcome was inactive. The value for `OCC(CO)(CBr)CBr` was “inactive”.

In the case of `N=C(N)c1ccc(OCCCCCOc2ccc(C(=N)N)cc2)cc1`, the call was inactive. The result for `CCCCC=O` reads “inactive”; that for `Oc1c(Cl)cc(Cl)cc1Sc1cc(Cl)cc(Cl)c1O`, “inactive”.

As for `CN(C)CCOC(c1ccccc1)c1ccccc1`, the compound was called inactive. Consider `CC(=O)Nc1ccc(O)cc1`, for which the result was inactive.

Take `CCCCCCCCCCCC`: the compound was classed as inactive. The value for `CCC(C)c1ccccc1O` (configuration not stated) was “inactive”. The value for `O=C1NS(=O)(=O)c2ccccc21` was “inactive”; that for `CCCCc1oc2ccccc2c1C(=O)c1cc(I)c(OCCN(CC)CC)c(I)c1` was “inactive”; that for `Oc1ccc(Cc2ccccc2O)cc1` was “inactive”.
